Data as given in PubChem BioAssay (NCATS).
Inconclusive results are not listed. Activity calls are given as the source filed them. Calls follow the shape of the dose curve; as a rule, active = well fitted inhibition curve with a large enough effect; inconclusive = small, poorly fitted or top-dose-only effect; inactive = flat fitted curve, though single readings scatter.

How the values were obtained:
Experiment in all cases: Cytotoxic Profiling of Annotated Libraries Using Quantitative High-Throughput Screening (AID 1296008); also: nearly all actives have a fitted effect of over 60% in size
Conditions in all cases: Five cell lines viability, CellTiter-Glo ATP luminescence, 48-72 h; max response: hits give low values
CRL-7250 = normal cell line; tested on: CRL-7250
Outline: (§1)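 Compounds were pin-transferred onto cells and incubated 48 or 72 hr at 37 degree Celsius, 95% humidity. CellTiter-Glo was added, plates sat 10 min at room temperature, then ATP-coupled luminescence was imaged as the viability read-out.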

HEK293 = tested on: HEK293
Outline: as §1

HaCat = tested on: HaCat
Outline: as §1

KB-3-1 = tested on: KB-3-1
Outline: as §1

NIH3T3 = tested on: NIH3T3
Outline: as §1

Measured: max response
% is scaled to controls: 0 for no effect and ±100 for the full control effect.

Cc1c(F)cc(C(=O)NC2CC2)cc1-c1ccc(C(=O)NCC(C)(C)C)cn1
inactive: CRL-7250 | HEK293 -4.94% | HaCat | KB-3-1 4.19% | NIH3T3 -1.86%

CC(C)[C@](O)(c1ccc2cc(OC(F)F)c(OC(F)F)cc2c1)c1cn[nH]n1
inactive: CRL-7250 | HEK293 -21.3% | HaCat | KB-3-1 -6.26% | NIH3T3 1.17%

CC(O)CCc1ccc(O[C@@H]2O[C@H](CO)[C@@H](O)[C@H](O)[C@H]2O)cc1 (stereo not given in full)
inactive: CRL-7250 0.631% | HEK293 3.66% | HaCat | KB-3-1 2.69% | NIH3T3 -0.367%

CN(C)CCC[C@]1(c2ccc(F)cc2)OCc2cc(C#N)ccc21
inactive: CRL-7250 1.86% | HEK293 -1.92% | HaCat | KB-3-1 -2.48% | NIH3T3

Cc1nc2cc(-c3cc(F)cc(C#N)c3)ccc2s1
inactive: CRL-7250 -5.31% | HEK293 -12.9% | HaCat -10.9% | KB-3-1 0.518% | NIH3T3

COC(=O)/C=C/c1ccc(O[C@@H]2O[C@H](CO)[C@@H](O)[C@H](O)[C@H]2O)cc1
inactive: CRL-7250 -1.55% | HEK293 -5.47% | HaCat | KB-3-1 2.42% | NIH3T3

COC(=O)C1=CO[C@@H](O[C@@H]2O[C@H](CO)[C@@H](O)[C@H](O)[C@H]2O)[C@H]2[C@@H]1C=C[C@]21C=C([C@H](C)OC(=O)/C=C/c2ccc(O[C@@H]3O[C@H](CO)[C@@H](O)[C@H](O)[C@H]3O)cc2)C(=O)O1
inactive: CRL-7250 -2.8% | HEK293 4.82% | HaCat | KB-3-1 9.99% | NIH3T3
